Source: PubChem BioAssay AID1963822 (ICCB-Longwood Screening Facility, Harvard Medical School, 2024)
Hit rate of the full screen: of about 55,000 compounds, about 90 (0.2%) were called active. No rule for the calls is given here. Only a selection was taken, and actives are over-represented in it overall.

Assay: anaerobic choline-dependent bacterial growth inhibition – minimal medium, absorbance (AID 1963822)
Settings: Gram-negative bacterium anaerobic choline minimal medium
[1] = measured here: choline growth z-score, timepoint 1, stronger effect = lower value

| SMILES | z-score (stronger effect = lower value) | z-score [1] |
| --- | --- | --- |
| Cc1nn(CC(=O)NCCc2c[nH]c3ccccc23)c(=O)c2noc(C)c12 | -1.18 (inactive) | -0.02 |
| Cc1ccc(-c2cc(C(=O)N3CCN(C)CC3)no2)cc1C | -2.15 (inactive) | -1.67 |
| CN(C)CCCNC(=O)c1sc2ncccc2c1-n1cccc1 | -0.76 (inactive) | -0.95 |
| O=C(NC1CC1)c1snc(-c2ccccn2)c1NC(=O)C1CC1 | 0.58 (inactive) | 1.01 |
| COc1ccc2cc3c(nc2c1)N(C(=O)c1ccc(OC)c(OC)c1)CC3 | 0.77 (inactive) | 0.04 |
| Clc1ccc(C(CNc2nn3cnnc3c3ccccc23)N2CCCCC2)cc1 (stereo not drawn) | -0.12 (inactive) | -0.1 |
| CC(C)CSc1nn(C)c2nc3c(c(=O)n12)C(C)(C)Cc1ccccc1-3 | 0.12 (inactive) | -0.98 |
| O=C(COc1ccccc1)Nc1noc(-c2ccccc2)n1 | -2.24 (inactive) | -0.92 |
| C=CCSc1n[nH]c(NC(C)=O)n1 | 0.76 (inactive) | 0.64 |
| COc1ccc(NC(=O)C2CCN(C(=O)c3ccc(-c4noc(C)n4)cc3)CC2)cc1OC | 0.58 (inactive) | -0.71 |
| COC(=O)Cn1nc2c(-c3nc(-c4ccc(Cl)cc4)no3)cccn2c1=O | -0.55 (inactive) | -1.3 |
| Cc1nc(N2CCC(C(=O)N3CCOCC3)CC2)c2c(C)c(C)oc2n1 | -0.5 (inactive) | -0.48 |
| O=C(NC1CC1)C1CCCN(c2ccc3cc(S(=O)(=O)N4CCCCC4)ccc3n2)C1 (stereo not drawn) | -0.89 (inactive) | -0.76 |
| O=C(NC1CCCCC1)c1ccc(Cl)c(-n2nnc3cccnc32)c1 | 0.14 (inactive) | 0.44 |
| Cc1[nH]nc2c1C(C(=O)c1cccc(Cl)c1)CC(=O)N2 (stereo not drawn) | 0.36 (inactive) | 0.1 |
| CC(=O)N1CCCN(S(C)(=O)=O)CC1 | 0.45 (inactive) | 1.28 |
| Cc1ccc(C2C3=C(CCCC3=O)Nc3ccccc3N2C(=O)c2ccccc2)cc1 (stereo not drawn) | -0.78 (inactive) | 0.3 |
| CC(=O)Nc1ccc(N(C)CCCc2c(C)nn(C)c2C)c(C(=O)O)c1 | 0.96 (inactive) | 0.43 |
| O=C(Nc1ccc(F)cc1)c1ccccn1 | -3.6 (inactive) | -3.98 |
| O=C(NCc1ccc2c(c1)OCO2)c1ccc(-c2noc(C3CC3)n2)cc1 | 0.36 (inactive) | 0.22 |
| O=C(O)c1c[nH]c2ccc(S(=O)(=O)NC3CCCCNC3=O)cc2c1=O (stereo not drawn) | 1.32 (inactive) | 1.13 |
| Cc1ccc(-n2nc(N3CCCN(C(=O)C4CCC4)CC3)ccc2=O)cc1C | -0.57 (inactive) | 1.18 |
| O=C(Cn1nc2n(CCc3ccccc3)c(=O)c3ccccc3n2c1=O)NCc1ccccc1Cl | 0.2 (inactive) | 0.39 |
| COc1ccc(-c2nn(-c3ccccc3)cc2C2CC(c3ccccc3)=NN2S(C)(=O)=O)cc1 (stereo not drawn) | 0.58 (inactive) | 0.97 |
| CCc1ccc(NS(=O)(=O)c2cc(-c3nc(C(C)C)cs3)cs2)cc1 | -0.41 (inactive) | 0.54 |
| O=C(c1nnc(-c2ccc(S(=O)(=O)N3CCCC3)cc2)o1)N1CCCC1 | 0.25 (inactive) | 0.12 |
| Cc1ccc2c(Cl)c(C(=O)Nc3onc4c3CCCC4)sc2c1 | 0.44 (inactive) | 0.27 |

| SMILES | z-score (stronger effect = lower value) | z-score [1] |
| --- | --- | --- |
| CCN1CCN(C(=O)c2cc(N(C)S(=O)(=O)c3ccccc3)ccn2)CC1 | 0.78 (inactive) | 0.89 |
| COC(=O)CSc1nc2cc(-c3ccccc3)sc2c(=O)n1C | 0.31 (inactive) | 0.31 |
| O=C(Nc1ccc(Br)cc1F)N1CCN(c2cc(-c3ccccc3)ncn2)CC1 | -1.08 (inactive) | -1.03 |
| COc1ccc(NC(=O)c2cccc(-c3nc(-c4ccc(F)cc4)no3)c2)cc1OC | -1 (inactive) | -0.62 |
| Cc1ccc(F)c(NS(=O)(=O)c2cc(-c3nc(C(C)(C)C)cs3)cs2)c1 | 0.79 (inactive) | 0.58 |
| CCN1CCN(C(=O)C2CCCN(S(=O)(=O)c3cc(-c4noc(C5CC5)n4)sc3C)C2)CC1 (stereo not drawn) | 0.63 (inactive) | 0.78 |
| CC(C)n1cnc(S(=O)(=O)N2CCC(C(=O)N3CCCC3)CC2)c1 | 0.57 (inactive) | -0.23 |
| CCC(=O)Nc1cccc(-c2noc(C3CCCN(C(=O)c4ccc(F)cc4)C3)n2)c1 (stereo not drawn) | 0.07 (inactive) | -0.16 |
| CN1CCN(CCNC(=O)c2cnc3sc4c(n3c2=O)CCC4)CC1 | -0.87 (inactive) | -0.3 |
| CNC(=O)c1ccc(NC(=O)N2CCCCc3ccccc32)cc1 | 0.76 (inactive) | -0.19 |
| Cc1nc(-c2csc(S(=O)(=O)N3CCCC(C(=O)N4CCCCC4)C3)c2)no1 (stereo not drawn) | 0.63 (inactive) | -0.32 |
| COc1ccc(C2CC(c3c(O)n(C)c(=O)n(C)c3=O)=NN2)cc1 (stereo not drawn) | 0.56 (inactive) | 0.56 |
| O=C(NCCCN1CCCCC1)c1cc2n(n1)CCCN(Cc1ccc(F)cc1)C2=O | 0.15 (inactive) | -0.23 |
| COc1ccc(Cn2c(CCC(=O)Nc3cccc(C)c3C)nc3cccnc32)cc1 | 0.59 (inactive) | 0.56 |
| Cc1ccc2c(c1)OCC(=O)N2CC(=O)O | -1.28 (inactive) | -1.54 |
| O=C(Nc1ccc2c(c1)OCCO2)c1cccc(Oc2ccnc(-c3ccc(F)cc3)n2)c1 | -0.1 (inactive) | 0.77 |
| COc1ccc(C2N=C(Nc3ccc(C(C)C)cc3)Nc3nc(C)cc(=O)n32)cc1OC (stereo not drawn) | 0.3 (inactive) | -0.84 |
| COc1ccc(NC(=O)N2CCN(C)c3ncccc32)cc1 | -0.52 (inactive) | -1.12 |
| O=S(=O)(c1ccccc1)c1ccc(N2CCN(c3ccccc3)CC2)nn1 | -0.18 (inactive) | -1.06 |
| CCOc1ccc(NC(=O)NCCn2c(C(F)(F)F)nc3ccccc32)cc1 | 0.3 (inactive) | 0.45 |
| COc1ccc2nc(-n3nc(C)c4c3NC(=O)CC4c3ccsc3)sc2c1 (stereo not drawn) | -2.13 (active) | -0.51 |
| COCc1cc(C)nc2sc3c(c12)NC(C)N(c1ccc(C)cc1)C3=O (stereo not drawn) | -0.14 (inactive) | -1.91 |
| COc1cccc(N2C(=O)c3cc(C)nn3CC2(C)C(=O)NCc2ccccc2)c1 (stereo not drawn) | 0.09 (inactive) | -0.96 |
| CC(C)NC(=O)Cc1csc(NC(=O)C2CC2)n1 | 0.37 (inactive) | -0.55 |
| COc1cccc(CSc2nc3c(-c4ccccc4)c[nH]c3c(=O)[nH]2)c1 | 0.44 (inactive) | -0.28 |
| COc1ccc(CN2CCCC2c2cc(C)on2)cc1CN1CCOCC1 (stereo not drawn) | -1.52 (inactive) | -0.66 |
| CN(C)C(=O)CN1C(=O)COc2ccc(C(=O)NCc3ccc4c(c3)OCO4)cc21 | 0.4 (inactive) | 0.23 |

| SMILES | z-score (stronger effect = lower value) | z-score [1] |
| --- | --- | --- |
| Cc1cc(C)n(CCc2nc(-c3ccc(Cl)cc3)no2)n1 | -0.52 (inactive) | -1.19 |
| O=S(=O)(c1ccc2c(c1)CCCC2)N1CCC2(CC1)Nc1cc(F)ccc1-n1cccc12 | -0.8 (inactive) | -0.36 |
| CCN(CCCNC(=O)C1CCCN(C(=O)c2cccc(Cl)c2)C1)c1ccccc1 (stereo not drawn) | -1 (inactive) | -1.29 |
| Cc1cccc(-c2nn3c(=O)cc(CN4CCN(C(=O)c5cccc(Br)c5)CC4)nc3s2)c1 | 0.88 (inactive) | 0.71 |
| O=C(CSCc1nc2cccnc2n1C1CCCCC1)NCc1cccc(F)c1 | 0.62 (inactive) | 1.42 |
| CC(C)(C)c1ccc(S(=O)(=O)NCc2nc(N)n(S(=O)(=O)c3ccc(C(C)(C)C)cc3)n2)cc1 | -0.11 (inactive) | 0.06 |
| CCOc1ccc(NC(=O)Nc2ccc(Cn3cnc(-c4nc(-c5ccc(Cl)cc5)no4)c3)cc2)cc1 | 0.25 (inactive) | 0.58 |
| COc1cccc(NC(=O)c2ccc(-n3nc(N4CCCC4)ccc3=O)cc2)c1 | -0.3 (inactive) | -0.77 |
| COc1ccc2nc(-n3nc(C)c4c3NC(=O)CC4c3ccc4c(c3)OCO4)sc2c1 (stereo not drawn) | 1.23 (inactive) | 1.32 |
| CCC1(CC)Cc2ccccc2-c2[nH]c(=O)n(CC3=CCCO3)c(=O)c21 | 0.12 (inactive) | -1.14 |
| Cc1nc(-c2cc(S(=O)(=O)N3CCN(c4ccccc4F)CC3)c(C)s2)cs1 | 1.43 (inactive) | 0.83 |
| Cc1cc(C)nc(SCCn2c(N3CCC(C)CC3)nc3c2c(=O)[nH]c(=O)n3C)n1 | 0.25 (inactive) | 0.24 |
| CCN1CCN(S(=O)(=O)c2ccc(C)cc2C)c2cccnc21 | -0.02 (inactive) | -0.19 |
| Cc1nn(-c2ccccc2)c2sc(C(=O)N3CCN(c4cccc(Cl)c4)CC3)cc12 | 0.97 (inactive) | 1.5 |
| CC(C)c1nnc2ccc(N3CCN(C(C)C)CC3)nn12 | 0.55 (inactive) | -2.47 |
| CCC(Sc1nnc(-c2ccccc2NC(C)=O)c(=O)[nH]1)C(=O)Nc1c(C)cc(C)cc1C (stereo not drawn) | 0.57 (inactive) | -0.51 |
| COc1cc(C2OC(c3ccccc3)=NN2C(C)=O)ccc1O (stereo not drawn) | -1.46 (inactive) | -1.53 |
| c1ccc(CCNc2c3c(nc4nncn24)CCC3)cc1 | 0.56 (inactive) | 0.78 |
| Cc1ccc(/C=C/c2nc(-c3ccc4c(c3)[nH]c(=O)c(=O)n4C(C)C)no2)cc1 | 0.12 (inactive) | -0.05 |
| CN(C)C(=O)c1cc2c(s1)CCC(C(=O)N(C)C)C2 (stereo not drawn) | 0.34 (inactive) | 0.33 |
| Cc1nc(-c2ccc(C)c(S(=O)(=O)N3CCC(C(=O)N4CCN(c5ccc(F)cc5)CC4)CC3)c2)no1 | 0.78 (inactive) | 0.51 |
| CCSc1nc2ccc(NS(=O)(=O)Cc3cc(C)ccc3C)cc2s1 | 1.35 (inactive) | 0.62 |
| O=C(Cn1c(=O)c(=O)n(Cc2ccncc2)c2ncccc21)NCCN1CCCCC1 | 1.65 (inactive) | 0.64 |
| COc1cc(OC)cc(N2C=C(C#N)S(=O)(=O)c3cc(F)ccc32)c1 | 0.71 (inactive) | 0.22 |
| Cc1ccc(/C=C/c2nn3c(-c4ccoc4C)nnc3s2)cc1C | -0.03 (inactive) | 0.36 |
